Experimental data taken from PubChem BioAssay (Tox21).
Results filed as inconclusive are left out. Activity calls are given as the source filed them. Unless noted, calls follow the shape of the dose curve; as a rule, active = well fitted curve in the direction sought with a large enough effect in the repeat runs; inconclusive = weak or mixed curves; inactive = no such curve, though single readings can be large; an effect the other way counts as inactive or inconclusive.

Legend:
[1] = qHTS assay to identify small molecule agonists of the sonic hedgehog signaling (Shh) pathway (AID 1259368; calls by dose curve;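 also: NIH/3T3-derived 3T3Gli1-Luc cells carrying a stable Gli1-driven firefly luciferase reporter; series mostly up to about 92 µM; nearly all actives have a fitted effect of over 15% in size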)
Outline: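 Following a 24 hr incubation with DMSO-dissolved compounds at 37 C, 5% CO2, Gli1-Luc NIH/3T3-derived cells received luciferase reagent for 30 min at room temperature prior to luminescence measurement.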

[2] = qHTS assay to identify small molecule antagonists of the sonic hedgehog signaling (Shh) pathway (AID 1259369; calls by dose curve; also: nearly all actives have a fitted effect of over 45% in size)
Outline: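 Read-out is luminescence from a firefly luciferase gene controlled by the Gli1 response element, in 3T3Gli1-Luc cells pre-incubated 4hr then exposed to compounds and conditioned medium for 24hr.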

[3] = target: Estrogen receptor beta (Homo sapiens) (UniProt Q92731); assay: qHTS assay to identify small molecule agonists of the estrogen receptor beta (ER-beta) signaling pathway (AID 1259377; active = well fitted activation curve with a large enough effect in the signal ratio in the repeat runs, not every such curve was filed as active; the % refers to the signal ratio)
Outline: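 Beta-lactamase reporter readout: fluorescence of LiveBLAzer B/G FRET substrate after 2 h at room temperature, following 16 h compound treatment of ER-beta-UAS-bla HEK293T cells at 37C in 2% charcoal-stripped FBS medium.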

[4] = target: Estrogen receptor beta (Homo sapiens) (UniProt Q92731); assay: qHTS assay to identify small molecule antagonists of the estrogen receptor beta (ER-beta) signaling pathway (AID 1259378; active = well fitted inhibition curve with a large enough effect in the signal ratio in the repeat runs, not every such curve was filed as active; the % refers to the signal ratio)
Outline: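 Antagonist mode: compounds added to beta-lactamase reporter HEK293T ER-beta-UAS cells stimulated with E2 (1nM final), 16 hr at 37C. LiveBLAzer B/G FRET substrate, 2 hours room temperature, fluorescence read-out.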

[5] = qHTS assay to identify small molecule agonists of the androgen receptor (AR) signaling pathway in the presence of an antagonist - cell viability counter screen (AID 1259379);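 also: MDA-kb2 human breast cancer cells carrying an MMTV luciferase reporter; series mostly up to about 92 µM; nearly all actives have a fitted effect of over 25% in size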
Outline: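 Each compound was tested at 15 concentrations on MDA-kb2 cells in the presence of 3.0uM nilutamide. Viability was measured by CellTiter-Fluor fluorescence after a 16 hr incubation at 37C in a CO2-free atmosphere.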

[6] = qHTS assay to identify small molecule agonists of the estrogen receptor beta (ER-beta) signaling pathway - cell viability counter screen (AID 1259380); also: nearly all actives have a fitted effect of over 30% in size
Outline: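 Compounds dissolved in DMSO were pin-transferred onto ER-beta-UAS-bla HEK293T cells that had settled 6 hr, and exposure ran 16 hr at 37C. Following the reporter read, CellTiter-Glo luminescence after 30 min at room temperature indicated cytotoxicity.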

[7] = qHTS assay to identify small molecule antagonists of the estrogen receptor beta (ER-beta) signaling pathway - cell viability counter screen (AID 1259382);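 also: HEK293T cells carrying ER-beta-UAS-bla reporter stimulated with estradiol; series mostly up to about 92 µM; nearly all actives have a fitted effect of over 55% in size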
Outline: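 CellTiter-Glo ATP luminescence measured after the LiveBLAzer read in the same wells; ER-beta-UAS-bla HEK293T cells, 16 hr compound treatment with 1nM 17-beta-estradiol agonist at 37C, 5% CO2.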

[8] = target: Estrogen receptor (Homo sapiens) (UniProt P03372); assay: qHTS assay to identify small molecule agonists of the estrogen receptor alpha (ER-alpha) signaling pathway in the presence of an antagonist (AID 1259383; calls by dose curve; also: top concentration of the series differs between compounds; nearly all actives have a fitted effect of over 15% in size)
Outline: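 Luminescent ERE-luciferase reporter, VM7Luc4E2 cells (endogenous ER-alpha); 10.0nM ICI-182,780 final; 15-point compound titration; 22hr at 37C; ONE-Glo, 30min RT.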

[9] = qHTS assay to identify small molecule agonists or antagonists of the thyroid stimulating hormone receptor (TSHR) signaling pathway - wild type cell line counter screen (AID 1259384; calls by dose curve)
Outline: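 Counter screen in untransfected Hek293: compounds (15-point titration, triplicate) plus phosphodiesterase inhibitor Ro20-1724 added after 18 h plating; 30 min RT. Intracellular cAMP via competitive d2/cryptate immunoassay, 1 h incubation.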

[10] = target: Thyrotropin receptor (Homo sapiens) (UniProt P16473); assay: qHTS assay to identify small molecule antagonists of the thyroid stimulating hormone receptor (TSHR) signaling pathway (AID 1259385; calls by dose curve; also: nearly all actives have a fitted effect of over 20% in size)
Outline: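 Antagonist mode: compound-treated TSHR-expressing HEK293 cells were stimulated with 1.5 ng/mL TSH (final) in presence of Ro20-1724 for 30 min at RT. HTRF cAMP detection after 1 h; each compound tested at 15 concentrations, triplicate.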

[11] = qHTS assay to identify small molecule agonists of the estrogen receptor alpha (ER-alpha) signaling pathway in the presence of an antagonist - cell viability counter screen (AID 1259386);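 also: series mostly up to about 92 µM; cells exposed to compounds for 22 h at 37 °C before the viability read; nearly all actives have a fitted effect of over 30% in size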
Outline: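 Using estrogen-depleted VM7Luc4E2 cells, the 15-concentration compound series was applied together with 10.0nM ICI-182,780 and incubated 22hr at 37C/5% CO2. Cell viability was then scored by CellTiter-Fluor.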

[12] = target: Progesterone receptor (Homo sapiens) (UniProt P06401); assay: qHTS assay to identify small molecule antagonists of the progesterone receptor (PR) signaling pathway (AID 1346795; active = well fitted inhibition curve with a large enough effect in the signal ratio in the repeat runs, not every such curve was filed as active; the % refers to the signal ratio)
Outline: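 Beta-lactamase reporter, HEK293T PR-UAS-bla line; 2% charcoal-stripped FBS; 6 hr pre-incubation, 37C/5% CO2. Compound + R5020 1 nM final, 16 hr. LiveBLAzer B/G FRET substrate, 2 hr RT; fluorescence intensity read.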

[13] = qHTS assay to identify small molecule antagonists of the progesterone receptor (PR) signaling pathway - cell viability counter screen (AID 1346798); also: series mostly up to about 92 µM; nearly all actives have a fitted effect of over 50% in size
Outline: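 Luminescence readout (CellTiter-Glo, 30 min, RT) of viability in PR-UAS-bla HEK293T cells exposed to compound and R5020 agonist for 16 hr at 37C, 5% CO2; run in the same wells as the beta-lactamase reporter read.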

[14] = qHTS assay to identify small molecule agonists of the progesterone receptor (PR) signaling pathway - cell viability counter screen (AID 1346799; calls by dose curve; also: nearly all actives have a fitted effect of over 45% in size)
Outline: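 HEK293T PR-UAS-bla, 3,000 cells/well, 2% charcoal-stripped FBS; 6 h settle, compound 16 h at 37C/5% CO2; LiveBLAzer 2 h RT, then CellTiter-Glo 30 min RT, luminescence read.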

[15] = qHTS assay to identify small molecule antagonists of the TGF-beta/Smad signaling pathway - cell viability counter screen (AID 1346824); also: nearly all actives have a fitted effect of over 50% in size
Outline: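 Cytotoxicity counter-screen run in the same wells as the beta-lactamase Smad reporter read: CellTiter-Glo luminescence after 30 min at room temperature. HEK 293T SBE-bla cells had 5 hr compound exposure at 37 C with TGF-beta1 (0.25 ng/mL stock).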

[16] = qHTS assay to identify small molecule agonists of the TGF-beta/Smad signaling pathway - cell viability counter screen (AID 1346829); also: top concentration of the series differs between compounds; nearly all actives have a fitted effect of over 45% in size
Outline: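 Compound-treated SBE-bla HEK 293T cells (5 hr, 37 C) were assessed for viability with CellTiter-Glo in parallel with the reporter read.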

[17] = qHTS assay to identify small molecule agonists of the TGF-beta/Smad signaling pathway (AID 1346859; active = well fitted activation curve with a large enough effect in the signal ratio in the repeat runs, not every such curve was filed as active; the % refers to the signal ratio; also: series mostly up to about 77 µM)
Outline: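 Read-out: fluorescence at 460 and 530 nm (405 nm excitation) after a 2 hr room-temperature incubation with beta-lactamase FRET substrate. SBE-bla HEK 293T cells had been treated with test compounds for 5 hr at 37 C.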

[18] = target: Thyrotropin-releasing hormone receptor (Homo sapiens) (UniProt P34981); assay: qHTS assay to identify small molecule antagonists of the thyrotropin-releasing hormone receptor (TRHR) signaling pathway (AID 1346877; active = well fitted inhibition curve with a large enough effect in the repeat runs, not every such curve was filed as active; also: series mostly up to about 51 µM)
Outline: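 Calcium signal in dye-loaded TRHR/HEK293 cells; compounds added 5 min before TRH (1 nM final); fluorescence monitored 3 min at 1 s steps.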

[19] = target: Progesterone receptor (Homo sapiens) (UniProt P06401); assay: qHTS assay to identify small molecule agonists of the progesterone receptor (PR) signaling pathway (AID 1346784; calls by dose curve; also: nearly all actives have a fitted effect of over 30% in size)
Outline: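 HEK 293T PR-UAS-bla reporter cells, 2% charcoal-stripped FBS; 6 hr settle at 37C/5% CO2, compound (DMSO) 16 hr, LiveBLAzer B/G FRET substrate 2 hr RT, fluorescence intensity read.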

[20] = target: Androgen receptor (Homo sapiens) (UniProt P10275); assay: qHTS assay to identify small molecule agonists of the androgen receptor (AR) signaling pathway in the presence of an antagonist (AID 1259381; calls by dose curve; also: nearly all actives have a fitted effect of over 15% in size)
Outline: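 Plated MDA-kb2 cells (3,000/well) were pre-incubated 5hr, given nilutamide (3.0uM final) or buffer, then dosed with compounds in DMSO at 15 concentrations. Luciferase activity was quantified by luminescence after 16hr at 37C.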

Measured: Potency

Chain of Estrogen receptor beta (Homo sapiens) (Q92731 whole entry, looked up): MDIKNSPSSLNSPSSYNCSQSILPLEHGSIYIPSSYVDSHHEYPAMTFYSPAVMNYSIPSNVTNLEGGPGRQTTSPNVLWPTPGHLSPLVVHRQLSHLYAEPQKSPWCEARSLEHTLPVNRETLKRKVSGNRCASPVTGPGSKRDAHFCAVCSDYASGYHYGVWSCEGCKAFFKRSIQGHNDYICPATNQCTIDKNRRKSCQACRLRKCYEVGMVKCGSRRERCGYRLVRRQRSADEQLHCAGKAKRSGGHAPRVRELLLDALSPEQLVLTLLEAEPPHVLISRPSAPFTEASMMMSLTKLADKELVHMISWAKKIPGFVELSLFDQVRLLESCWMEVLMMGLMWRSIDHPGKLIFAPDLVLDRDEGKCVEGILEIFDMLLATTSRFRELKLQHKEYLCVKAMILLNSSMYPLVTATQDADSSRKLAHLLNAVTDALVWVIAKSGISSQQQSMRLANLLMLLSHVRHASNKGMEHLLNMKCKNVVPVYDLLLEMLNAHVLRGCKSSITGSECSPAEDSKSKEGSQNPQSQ
Chain of Thyrotropin-releasing hormone receptor (Homo sapiens) (P34981 whole entry, looked up): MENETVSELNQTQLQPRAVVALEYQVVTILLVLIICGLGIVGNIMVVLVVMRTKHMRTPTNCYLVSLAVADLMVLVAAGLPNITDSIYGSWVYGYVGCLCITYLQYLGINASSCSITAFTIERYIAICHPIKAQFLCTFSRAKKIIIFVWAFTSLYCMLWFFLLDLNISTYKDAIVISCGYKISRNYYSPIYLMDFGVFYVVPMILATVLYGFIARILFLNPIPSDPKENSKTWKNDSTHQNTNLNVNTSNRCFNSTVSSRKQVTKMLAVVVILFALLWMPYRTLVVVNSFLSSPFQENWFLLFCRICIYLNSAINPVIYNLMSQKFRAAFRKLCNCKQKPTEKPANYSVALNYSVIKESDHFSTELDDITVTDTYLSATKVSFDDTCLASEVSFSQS
Chain of Progesterone receptor (Homo sapiens) (P06401 whole entry, looked up): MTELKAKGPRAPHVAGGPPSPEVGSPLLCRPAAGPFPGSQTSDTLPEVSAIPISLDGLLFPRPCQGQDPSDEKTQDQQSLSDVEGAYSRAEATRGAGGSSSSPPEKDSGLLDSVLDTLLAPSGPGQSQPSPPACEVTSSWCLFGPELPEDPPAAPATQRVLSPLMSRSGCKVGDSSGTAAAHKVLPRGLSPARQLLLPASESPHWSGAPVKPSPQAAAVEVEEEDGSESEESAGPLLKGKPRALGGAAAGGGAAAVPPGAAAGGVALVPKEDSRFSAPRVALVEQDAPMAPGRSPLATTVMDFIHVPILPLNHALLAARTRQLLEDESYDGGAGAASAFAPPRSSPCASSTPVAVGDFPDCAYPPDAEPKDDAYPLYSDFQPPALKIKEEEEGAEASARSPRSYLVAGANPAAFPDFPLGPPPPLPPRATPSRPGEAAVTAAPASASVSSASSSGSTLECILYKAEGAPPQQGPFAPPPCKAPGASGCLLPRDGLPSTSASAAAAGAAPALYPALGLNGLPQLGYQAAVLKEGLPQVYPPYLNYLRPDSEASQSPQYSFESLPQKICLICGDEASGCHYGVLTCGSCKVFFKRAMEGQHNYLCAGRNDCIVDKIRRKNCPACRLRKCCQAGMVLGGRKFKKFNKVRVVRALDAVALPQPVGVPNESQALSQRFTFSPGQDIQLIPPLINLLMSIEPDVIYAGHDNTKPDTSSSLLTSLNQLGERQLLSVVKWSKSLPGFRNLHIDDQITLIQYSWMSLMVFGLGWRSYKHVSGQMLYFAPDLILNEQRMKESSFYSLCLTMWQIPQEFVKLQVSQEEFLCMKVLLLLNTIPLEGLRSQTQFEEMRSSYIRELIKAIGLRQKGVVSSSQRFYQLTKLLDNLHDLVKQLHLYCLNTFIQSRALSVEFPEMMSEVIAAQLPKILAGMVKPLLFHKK
Chain of Thyrotropin receptor (Homo sapiens) (P16473 whole entry, looked up): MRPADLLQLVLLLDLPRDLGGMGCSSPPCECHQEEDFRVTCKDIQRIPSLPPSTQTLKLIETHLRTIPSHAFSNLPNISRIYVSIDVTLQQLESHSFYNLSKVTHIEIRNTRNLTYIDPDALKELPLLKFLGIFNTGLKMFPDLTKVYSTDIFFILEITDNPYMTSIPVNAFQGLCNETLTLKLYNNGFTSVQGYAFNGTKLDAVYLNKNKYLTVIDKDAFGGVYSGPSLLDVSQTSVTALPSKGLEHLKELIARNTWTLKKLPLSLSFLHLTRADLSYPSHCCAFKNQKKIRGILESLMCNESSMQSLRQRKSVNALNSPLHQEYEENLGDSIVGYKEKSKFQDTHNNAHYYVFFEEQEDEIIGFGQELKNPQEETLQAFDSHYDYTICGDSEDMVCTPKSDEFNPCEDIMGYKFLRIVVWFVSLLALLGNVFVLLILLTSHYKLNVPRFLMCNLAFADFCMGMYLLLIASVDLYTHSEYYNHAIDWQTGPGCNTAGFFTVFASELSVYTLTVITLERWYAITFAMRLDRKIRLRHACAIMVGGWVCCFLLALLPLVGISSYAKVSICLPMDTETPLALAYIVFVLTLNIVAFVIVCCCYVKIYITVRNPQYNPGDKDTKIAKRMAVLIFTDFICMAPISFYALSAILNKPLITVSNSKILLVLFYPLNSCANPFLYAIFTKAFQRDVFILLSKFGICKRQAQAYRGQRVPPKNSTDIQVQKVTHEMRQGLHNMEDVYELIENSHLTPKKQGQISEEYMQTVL
Chain of Estrogen receptor (Homo sapiens) (P03372 whole entry, looked up): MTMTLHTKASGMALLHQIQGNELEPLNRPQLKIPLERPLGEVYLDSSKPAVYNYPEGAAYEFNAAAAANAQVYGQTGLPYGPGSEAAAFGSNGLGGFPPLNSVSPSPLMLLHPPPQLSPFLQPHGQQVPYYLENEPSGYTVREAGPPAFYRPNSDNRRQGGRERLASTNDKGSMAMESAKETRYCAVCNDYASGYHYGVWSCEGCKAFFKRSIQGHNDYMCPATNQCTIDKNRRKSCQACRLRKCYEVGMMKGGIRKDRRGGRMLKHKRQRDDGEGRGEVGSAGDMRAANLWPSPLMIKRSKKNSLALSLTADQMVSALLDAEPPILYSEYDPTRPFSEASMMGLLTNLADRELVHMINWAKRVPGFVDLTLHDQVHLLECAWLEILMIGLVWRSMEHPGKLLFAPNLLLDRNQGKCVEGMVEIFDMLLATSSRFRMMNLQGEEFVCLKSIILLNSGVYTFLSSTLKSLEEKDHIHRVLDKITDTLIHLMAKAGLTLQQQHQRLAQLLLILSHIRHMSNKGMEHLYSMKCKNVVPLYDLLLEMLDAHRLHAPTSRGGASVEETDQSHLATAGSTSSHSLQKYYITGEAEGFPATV
Chain of Androgen receptor (Homo sapiens) (P10275 whole entry, looked up): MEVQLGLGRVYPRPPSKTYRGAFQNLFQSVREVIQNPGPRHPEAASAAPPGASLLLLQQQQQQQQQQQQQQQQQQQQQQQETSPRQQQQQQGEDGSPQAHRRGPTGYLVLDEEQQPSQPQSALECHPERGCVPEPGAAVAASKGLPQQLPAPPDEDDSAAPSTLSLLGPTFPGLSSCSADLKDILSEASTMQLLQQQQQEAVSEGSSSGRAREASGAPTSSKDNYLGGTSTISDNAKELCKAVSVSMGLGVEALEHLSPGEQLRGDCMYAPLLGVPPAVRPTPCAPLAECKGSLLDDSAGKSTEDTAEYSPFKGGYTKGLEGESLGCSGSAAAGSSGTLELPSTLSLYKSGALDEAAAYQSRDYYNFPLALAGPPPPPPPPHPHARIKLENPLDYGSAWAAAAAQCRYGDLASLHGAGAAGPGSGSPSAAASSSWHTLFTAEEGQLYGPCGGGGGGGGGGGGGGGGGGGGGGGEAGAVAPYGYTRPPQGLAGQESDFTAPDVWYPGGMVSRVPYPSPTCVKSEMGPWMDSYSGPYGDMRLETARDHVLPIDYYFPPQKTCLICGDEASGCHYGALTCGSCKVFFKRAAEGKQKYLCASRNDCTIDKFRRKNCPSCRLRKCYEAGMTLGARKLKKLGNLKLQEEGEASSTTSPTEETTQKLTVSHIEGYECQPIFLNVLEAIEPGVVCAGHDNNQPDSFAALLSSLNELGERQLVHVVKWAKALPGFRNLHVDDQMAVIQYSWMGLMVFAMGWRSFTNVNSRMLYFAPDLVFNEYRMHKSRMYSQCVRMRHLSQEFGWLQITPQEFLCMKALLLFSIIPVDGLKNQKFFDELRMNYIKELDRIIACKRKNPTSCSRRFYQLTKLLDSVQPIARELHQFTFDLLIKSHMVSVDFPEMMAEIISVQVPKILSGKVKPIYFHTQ

CN(C)CCN1C(=O)c2ccccc2N(C)c2ccccc21
not listed: [19] | [20]
inactive: all other assays above

CC(C)C=O
not listed: [8] | [20]
inactive: all other assays above

O=C1c2ccccc2C(=O)C1c1ccc(Br)cc1
not listed: [11] | [12] | [18]
inactive: all other assays above

CC(=O)c1cc2ccccc2s1
not listed: [15] | [18] | [20]
inactive: all other assays above

Cc1[nH]cnc1CN1CCc2c(c3ccccc3n2C)C1=O
not listed: [8] | [11] | [18] | [19] | [20]
inactive: all other assays above

CC(C)=CCC/C(C)=C/CC/C(C)=C/CCC(=O)OC/C=C(\C)CCC=C(C)C
not listed: [18] | [19] | [20]
inactive: all other assays above

CCC(OCCCOC)OC(C)=O (configuration not stated)
not listed: [8] | [18] | [20]
inactive: all other assays above

CC1=C(CC=O)C(C)(C)CCC1
not listed: [8] | [20]
inactive: all other assays above
